Results published in the supplement of paper PMC6555819.

Experiments:
Test in all cases: PBM binding z-score (relative to random genomic background probes); higher = stronger binding; sequences stand for … in GC…GCGATTGACAGCGTAGAATGAAGG
[1] = tested on: FXR:RXRa (NR concentration 270 nM, RXRa partner concentration 90 nM)
Summary of the method: (§1)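 Binding z-scores take random background probes as their reference. They come from custom Agilent 4×180K protein-binding microarrays incubated 1 h with ligand-free nuclear receptor dimers, with antibodies against each partner (one per run) detecting binding. Scanned fluorescence was regression-normalized.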

[2] = tested on: LXRa:RXRa (NR concentration 270 nM, RXRa partner concentration 90 nM)
Summary of the method: as §1

[3] = tested on: LXRa homodimer (NR concentration 270 nM)
Summary of the method: as §1

[4] = tested on: LXRb:RXRa (NR concentration 270 nM, RXRa partner concentration 90 nM)
Summary of the method: as §1

[5] = tested on: LXRb homodimer (NR concentration 270 nM)
Summary of the method: as §1

[6] = tested on: PPARa:RXRa (NR concentration 270 nM, RXRa partner concentration 90 nM)
Summary of the method: as §1

[7] = tested on: PPARg:RXRa (NR concentration 180 nM, RXRa partner concentration 90 nM)
Summary of the method: as §1

[8] = tested on: PPARg:RXRa 270nM:90nM, anti-RXR (NR concentration 270 nM, RXRa partner concentration 90 nM)
Summary of the method: as §1

[9] = tested on: PPARg:RXRa 30nM:10nM, anti-RXR (NR concentration 30 nM, RXRa partner concentration 10 nM)
Summary of the method: as §1

[10] = tested on: PPARg:RXRa 90nM:30nM, anti-RXR (NR concentration 90 nM, RXRa partner concentration 30 nM)
Summary of the method: as §1

Sequence	PBM binding z-score [1]	PBM binding z-score [2]	PBM binding z-score [3]	PBM binding z-score [4]	PBM binding z-score [5]	PBM binding z-score [6]	PBM binding z-score [7]	PBM binding z-score [8]	PBM binding z-score [9]	PBM binding z-score [10]
CCGAGGAGGTTATGGGGCATTCAGGCAACGGTGA	1.52	1.44	0.15	1.86	-0.173	2.84	1.66	2.11	0.0714	1.39
CCTACTGGGCCATTCAGAGGTGATTGATCATATG	-0.00465	0.0536	-0.239	-0.138	-0.593	0.81	0.504	0.898	-0.276	0.119
CCTAGTAGGCCAGGGTCACTCAAGCATTTCGCTT	1.96	1.56	-0.322	2.01	-0.98	3.69	3.5	4.07	1.36	3.22
TCATATAGGTAATACAGGTGAAGGTCGGCATCTA	1.22	1.34	0.87	1.02	0.522	2.28	1.83	3.03	4.02	3.78
TATACAGGGTCAAAGGCTAGAGTACGAATGTCGA	7.16	6.17	2.74	4.84	2.57	5.93	7.9	7.07	5	6.71
ACAGACAGGTGACGAAGGTAACTCAGGCTATCAT	-0.34	-0.14	-0.233	-0.231	-0.858	0.582	0.955	0.489	-0.242	0.424
GCTCGGAGGACAAGGTCAGAGATTTGTCCGTAGA	1.22	1.62	-0.347	1.2	-0.658	2.13	0.719	1.53	-0.349	0.587
TTACCAAGGTGAGCTCAGGTCGTTGATCCAACTC	1.26	0.561	-0.29	0.42	-1.08	0.894	-0.199	0.203	-0.185	-0.151
GGAACCAGGGCAAGTTGATAGCAGAGTTTGATGG	1.5	0.969	0.225	0.866	0.488	1.54	1.17	0.853	-0.119	0.257
AGAACGAGGGCAATAAGTTGATAGCACGGGTGGC	0.456	0.268	-0.278	-0.143	-0.518	1.24	1.44	0.893	0.0758	0.217
CCTTACGGGTCAAGGTTTTAGCACGGGTGGTACG	4.88	3.1	0.107	2.74	-0.202	4.56	4.23	4.44	1.43	3.33
GGAACGAGGGCCTTCGAGTTGATAGCATGGCGAT	-0.344	-0.805	-0.648	-0.91	-1.22	-0.579	0.209	-0.359	-0.539	-0.758
TGTCAAAGTTCGAAGGTAACGTAAGTATCCACAC	1.54	1.56	0.166	1.27	-0.175	2.58	4.57	5	2.28	4.19
ATCGAAAGGTCGAGGTGAGTTTAGAGAAAGGGAA	4.34	3.68	-0.00415	2.76	0.473	4.5	3.03	3.81	1.16	2.57
TGACCAAGGTGAGCTGAGGTCGTTGATCCAACTC	0.866	1.01	-0.752	0.289	-1.36	1.62	0.26	0.767	-0.66	0.279
GCTGCTAGGCCAGGTTGGTCAGCTAACGGGTACG	-1	-1.03	-0.776	-1.31	-1.37	-1.27	-0.607	-1.01	-1.22	-1.17
CCTTACGGGTCACTCCAGGCTATAGCATCGGAGT	4.45	5.59	-0.324	2.91	-0.145	4.07	2.95	3.31	0.716	1.9
AGAATGAGGTTACCTAAGATCAGGGAAACGCTTG	1.57	6.42	-0.328	3.4	-0.272	3.36	2.39	2.16	0.68	1.55
AAAACGAGGGCAATGAGTTGATAGCACGGGTGGC	0.531	0.364	-0.353	-0.0182	-0.657	1.55	2.02	1.44	0.0987	0.879
TCTAGTTGGGCACGGAGGTCACACACGACGGGTA	2.68	2.91	1.6	2.66	0.446	3.52	2.82	3.41	2.73	2.96
ACAGACAGGTGATGAAGGTAACTCATGCTATCAT	-0.264	-0.284	0.081	-0.0857	-0.304	0.0179	0.862	-0.0647	0.121	-0.0244
TCATATAGGTAATGCAGGTGAAAGTCGGCATCTA	0.698	0.973	0.228	0.199	-0.224	2.23	1.65	2.58	3.86	2.86
TTACCAAGGTGAAGGTCGTAGATCCCTCTGTAGA	0.719	0.647	-0.474	0.573	-0.742	2.43	3.49	3.86	2.16	3.43
GCTATTAGTTGACAGGGCAACCGAATGATTCTCG	-0.301	-0.298	-0.0236	-0.0105	-0.293	0.0349	0.532	0.626	-0.199	0.442
